# This is a sample that favours compounds with a hit; in the whole collection about 7.6% have one here.
# MCF10A rerep – A quantitative high throughput screen for small molecules that induce DNA re-replication in MCF 10a normal breast cells | MCF 10A DNA re-replication, Hoechst nuclear intensity, 48 h | Potency, µM (doses to about 46.1 µM), inactives show at the top dose activity, positive = re-replication, actives largely listed as activators | hit rate 2.9% among 350,000 | AID 624296, 2012; further: potency means the concentration at half of the fitted maximal effect; % of control where 0% means no effect; nearly all actives have a fitted effect of over 50% in size
# KB-V1 MDR tox – qHTS assay for MDR1-selective chemotherapeutics: Primary screen using the drug-selected MDR subline cells KB-V1; AID 1347076, 2019; Potency, µM (top dose mostly 46.1 µM), actives largely listed as cytotoxic; KB-V1 MDR cells viability, CellTiter-Glo, 72 h; hit rate 3.4% among 400,000; further: potency means the concentration at half of the fitted maximal effect; on the % scale 0 is the no-effect control and ±100 the full control effect; nearly all actives have a fitted effect of over 60% in size
#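 KB-V1 MDR subline cells in DMEM (phenol-red free, 10% FBS) exposed to compounds in qHTS concentration series for 72 h at 37 degrees C. Viability read by CellTiter-Glo luminescence; concentration-effect curves fitted after normalization and correction.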
# hERG WT inh – qHTS for Inhibitors of KCHN2 3.1: Wildtype qHTS; hit rate 0.37% among 340,000; activity change, % at 1.84 µM; Voltage-gated inwardly rectifying potassium channel KCNH2 (Homo sapiens), Q12809; U2OS, BacMam KCNH2, thallium flux FluxOr; stronger effect = lower value; AID 720551, 2013;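 active means maximum activity change below -70%; inconclusive means maximum activity change between -70% and -50%; inactive means maximum activity change above -50%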; further: on the % scale 0 is the no-effect control and ±100 the full control effect
#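 U2OS cells transduced with wild-type KCNH2 virus are loaded with FluxOr dye for 45 min, and thallium flux is measured in kinetic reads before and after stimulation buffer. Rate constants are normalized to DMSO controls.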
# KB-3-1 cytotox – qHTS assay for MDR1-selective chemotherapeutics: Primary screen using the parental adenocarcinoma cell KB-3-1. KB-3-1 viability, CellTiter-Glo ATP luminescence, 72 h. AID 1347075, 2019. hit rate 1.4% among 400,000. Potency, µM (doses to about 46.1 µM), most hits filed as cytotoxic; further: potency means the concentration at half of the fitted maximal effect; on the % scale 0 is the no-effect control and ±100 the full control effect; nearly all actives have a fitted effect of over 60% in size
#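 Multi-concentration cytotoxicity screen in KB-3-1 cells grown in DMEM lacking phenol red with 10% FBS. After 72 h at 37 °C with compound, ATP-dependent luminescence was recorded.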
# KCNH2 3.1 inh – qHTS for Inhibitors of KCHN2 3.1: Mutant qHTS. Potassium voltage-gated channel subfamily H member 2, brain isoform KCNH2 3.1 (human). U2OS KCNH2 3.1, thallium flux FluxOr; stronger effect = lower value. activity change, % (tested at about 1.8 µM). hit rate 0.95% among 340,000;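 active means maximum activity change below -70%; inconclusive means maximum activity change from -70% to -50%; inactive means maximum activity change above -50%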;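 further: thallium influx rate constant from kinetic fluorescence after stimulation buffer; on the % scale 0 is the no-effect control and ±100 the full control effect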
#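 Virally transduced U2OS (3.1 isoform, 4 h infection in dark at RT) → overnight 37 C → FluxOr + Red40 in HBSS/HEPES, 45 min → stimulation buffer, 2 min kinetic read → rate constant vs DMSO controls.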
# SW480 rereplic – A quantitative high throughput screen for small molecules that induce DNA re-replication in SW480 colon adenocarcinoma cells; SW480 DNA re-replication, Hoechst DNA content imaging, 48 h; Potency, µM (top dose mostly 46.1 µM), for inactives: at the highest dose re-replication activation, usual class: activators; hit rate 1.8% among 340,000; further: potency means the concentration at half of the fitted maximal effect; % of control where 0% means no effect; nearly all actives have a fitted effect of over 55% in size
#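 Image-based read-out: total Hoechst fluorescence of nuclei (405 nm excitation, 500-530 nm emission), with hits raising the fraction of high-intensity nuclei. SW480 colon cells incubated 48 hr with compounds at 37 C.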
# * marks the source's active call; other numbers are inactive results; i = inactive; ? = inconclusive; / = not tested or not shown; [ ] = another dose, or the depositor's remark. Unless noted, the call rests on the fitted dose curve; in most records, active means well fitted curve in the direction sought with a large enough effect; inconclusive means small, poorly fitted or top-dose-only effect, or another doubt; inactive means no such curve, though single readings can be large; an effect the other way counts as inactive or inconclusive.
SMILES,MCF10A rerep,KB-V1 MDR tox,hERG WT inh,KB-3-1 cytotox,KCNH2 3.1 inh,SW480 rereplic
COc1ccccc1CNC(=O)COCc1cc(-c2cccs2)on1,/,i,/,i,/,/
CC(=O)Nc1cc(-c2ccc(CO)cc2)cn2c(-c3cccc(C(F)(F)F)c3)cnc12,/,i,/,i,/,/
NC(=O)CC(NC(=O)Cc1ccc(Br)cc1)c1ccc(NC2CCC2)c([N+](=O)[O-])c1 (stereo unspecified),11%,i,4,i,-44,10%[9.22 µM]
CCOc1ccc(C(=O)N/N=C(\c2ccccc2)c2ccccn2)cc1,28%,i,2,?,-21,8.2µM*
O=C(Nc1nc2c(s1)CCCC2)c1cccs1,16%,?,-12,?,-4,-5%
c1ccc(COc2ccc(OCCCCN3CCCCC3)cc2)cc1,26%,?,9,i,-97*,-1%
CCc1nnc(NC(=O)c2ccc(S(C)(=O)=O)cc2)s1,?,i,9,i,-3,?
COCCN(C(=O)COC(=O)c1ccccc1Oc1ccccc1)c1c(N)n(Cc2ccccc2)c(=O)[nH]c1=O,0%,i,10,?,/,21µM*
Cc1cc(NC(=O)C2CCCCC2)n(-c2nc3ccccc3[nH]2)n1,?,?,-2,?,-16,2%
O=C(c1cccc(S(=O)(=O)N2CCOCC2)c1)N1CCN(Cc2ccc3c(c2)OCO3)CC1,1%,?,3,i,-2,-3%
COc1ccc(CCNC(=O)c2ccc(=O)[nH]c2)cc1,1%,i,0,i,-71*,-17%
COc1ccc(NC(=O)C(Cl)=C(Cl)Cl)cn1,21µM*,?,4,?,14,?
COc1ccc2nc(NC(=O)c3cccc(OCc4c(C)noc4C)c3)sc2c1,19%,3.7µM*,19,18µM*,-21,?
CC(C)(C)OC(=O)N[C@@H](C(=O)OC(C)(C)C)c1ccccc1,?,i,-9,?,-86*,-10%
CC1CCN(C(=O)C2CCC(C)(C(=O)O)C2(C)C)CC1 (stereo unspecified),-6%,i,1,i,3,1%
Cc1cc(N2CCOCC2)n2ncc(-c3ccc(Cl)cc3)c2n1,6%,i,0,i,9,21µM*
CCCc1nc2ccccc2c(C(=O)OCC(=O)NC2CC2)c1CC,-2%,?,-4,?,-5,4%
Cc1cc(C(=O)Nc2cccc(F)c2)c2c(C)nn(-c3cccc(Cl)c3C)c2n1,/,i,/,?,/,/
Cc1cnc(=O)[nH]c1SCC(=O)c1ccc(F)cc1,18µM*,i,-1,i,-9,74%
Cc1cc(C(=O)CSc2nnnn2C)c(C)n1C1CC1,-2%,i,-8,i,1,6%
CN(C)c1ccc(/C=C/c2nc3ccccc3c(=O)n2-c2ccc(C(=O)O)cc2)cc1,18µM*,i,-8,i,18,21µM*
COC(=O)c1ccccc1NC1=C/C(=N\S(=O)(=O)c2ccc(C(=O)O)cc2)c2ccccc2C1=O,?,18µM*,-1,?,-34,2.9µM*
COc1ccc(CNC(=O)c2sc(=O)n(Cc3cc(Cl)ccc3OC)c2C)cc1,/,?,/,i,/,/
O=C(Nc1ccc2oc(-c3ccc4ccccc4c3)nc2c1)c1ccccc1F,/,i,/,i,/,/
COc1cc(OC)cc(C(=O)c2c(C)c(C#N)c3ccccn23)c1,?,?,-1,5.2µM*,6,10µM*
SMILES,MCF10A rerep,KB-V1 MDR tox,hERG WT inh,KB-3-1 cytotox,KCNH2 3.1 inh,SW480 rereplic
C=CCNC(=S)N1CCN(c2ccc([N+](=O)[O-])cc2)CC1,11%,15µM*,0,i,-24,-4%
CCOc1ccc(CC(=O)Nc2c(C(=O)c3ccc(C)cc3)oc3ccccc23)cc1OCC,/,i,/,i,/,/
O=C(Cc1ccc(Cl)cc1)NCCS(=O)(=O)N1CCN(c2ccccc2F)CC1,18µM*,7.3µM*,4,13µM*,20,?
CC(=O)N1c2ccc(S(=O)(=O)Nc3ccc(C)c(C)c3)cc2CC1C (stereo unspecified),/,i,/,i,/,/
COc1cc(C2CC(=O)c3c([nH]c(C(=O)OC4CCCC4)c3C)C2)cc(OC)c1OC (stereo unspecified),/,i,/,?,/,/
Cc1ccc2c(c1)-c1c(cnc3cc(-c4ccc(F)cc4)nn13)CO2,/,i,/,i,/,/
Cc1nc2ccccc2c2oc(C(=O)NCc3ccccn3)cc12,14%,2.6µM*,-4,i,-3,-4%
COC(=O)CNC(c1ccccc1)c1cc(Br)ccc1NS(=O)(=O)c1ccc(C)cc1 (stereo unspecified),9%,5.8µM*,-3,i,3,4%
C[C@]12CCC(=O)C=C1CCC1C2CC[C@@]2(C)C1CCC21OCCO1 (stereo partly specified),21µM*,?,1,i,23,21%
CCOc1ccc(CN2CCCC(CO)(Cc3ccc(F)cc3)C2)cc1 (stereo unspecified),4%,i,-33,i,-97*,13%
Cc1cc(C)nc(Oc2ccc(Br)cc2Br)n1,-9%,i,-9,i,12,-7%
Cc1ccc(NC(=O)Cc2coc3c(C)c(C)ccc23)c(C)c1,/,i,/,i,/,/
CCCOc1ccc(OCCNC2CCCC2)cc1,?,23µM*,9,i,-5,-4%
Cn1nc(C(C)(C)C)cc1NC(=O)C1(C)CCN1C(=O)CC(c1ccccc1)c1ccccc1 (stereo unspecified),/,i,/,i,/,/
CCS(=O)(=O)N1CCC(C(=O)NCCCOC)CC1,?,i,0,i,9,15µM*
O=C1CCN2C=Nc3cccc4ccc1c2c34,13%,12µM*,-12,?,-1,20%
CCOC(=O)c1nnsc1Nc1ccc(C)c(C)c1,1%,i,4,?,25,-28%
COc1cccc(-c2cc(C(=O)NCC3CCCO3)c3ccccc3n2)c1 (stereo unspecified),14%,12µM*,-5,i,-9,-48%
CCC(C)NC(=O)COC(=O)c1cc([N+](=O)[O-])ccc1Sc1nc(C)cs1 (stereo unspecified),?,i,3,i,5,5%[9.22 µM]
COc1ccc(C(=O)NCCOc2ccccc2)cc1S(=O)(=O)N1CCOCC1,-6%,?,-4,i,-5,-10%

# Bioassay records from PubChem.
